Drawing on PubChem BioAssay (EPA / NIEHS), this text covers outcome and AC50 for nine compounds.

SMILES strings stand for the structures. Results filed as inconclusive are left out. The source made the active and inactive calls. How the source made its calls, unless noted: active means hit-call score of the fitted dose curve at least 0.9, where 1 is the maximum; inactive means score below 0.9.

The target in assay [1] is Estrogen receptor (Homo sapiens) (UniProt P03372). The assay can be described thus: CCTE_Deisenroth_AIME_384WELL_LUC_Shift: CCTE's 384-well Estrogen Receptor Transactivation Assay with AIME metabolic competence data shift (ERTA luciferase; difference in metabolism positive and negative), Deisenroth Lab (AID 2284041).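 Further: shift is response with S9 minus without S9 so positive means metabolism raised ER signal.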 An outline of the steps:
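Here, parent compounds undergo 2 h phase I metabolism by PB/BNF-induced rat S9 before 24 h transactivation in VM7Luc4E2 cells; the curve models S9-positive minus S9-negative response over a 10-point series.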

Assay [2] is described as follows: CCTE_Shafer_MEA_acute_AB: CCTE's Alamar Blue Assay for Cytotoxicity in the Neural Acute Assay, Shafer Lab (AID 2284069; active means hit-call score of the fitted dose curve at least 0.9, where 1 is the maximum;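 further: active compounds lower the viability signal compared with DMSO wells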). The gist of the method: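 Read-out: resazurin fluorescence (ex 544, em 590 nm) after CTB reagent at 1:6 dilution in fresh media. Cells: primary rat cortical neuron networks, DIV 13 or 15, chemically exposed on MEA plates; DMSO as negative control/baseline.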
In general terms: Alamar Blue is a resazurin reagent that responds to reducing activity.

For a further assay, the system named is DIO2 (gene 1734). The assay can be described thus: CCTE_GLTED_hDIO2: CCTE's human Deiodinase 2 (DIO2) Inhibition Assay, Great Lakes Toxicology and Ecology Division (GLTED) Lab (AID 2284050; active means hit-call score of the fitted dose curve at least 0.9, where 1 is the maximum). The gist of the method:
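Cell-free human DIO2 enzyme was incubated with test chemical for 3 h; iodide liberated from substrate was then quantified by the Sandell-Kolthoff reaction (absorbance), run in triplicate. Loss of signal versus DMSO baseline indicated inhibition.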

A further assay concerns DIO3 (gene 1735). The assay can be described thus: CCTE_GLTED_hDIO3: CCTE's human Deiodinase 3 (DIO3) Inhibition Assay, Great Lakes Toxicology and Ecology Division (GLTED) Lab (AID 2284055; active means hit-call score of the fitted dose curve at least 0.9, where 1 is the maximum;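 further: potency is for inhibition seen as loss of released iodide signal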). The gist of the method:
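Cell-free assay with human DIO3 enzyme produced by adenovirus expression; enzyme incubated with test chemical for 3 hours. Liberated iodide then measured by Sandell-Kolthoff absorbance; loss of signal versus DMSO baseline indicates inhibition, run in triplicate.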

A short description of assay [3]: CCTE_Shafer_MEA_dev_burst_rate: CCTE's Neural Network Formation Assay for Burst Rate, Shafer Lab (AID 2284042).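 On AC50: potency for loss of burst rate below DMSO control.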 An outline of the steps: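 Rat primary cortical cultures on PEI/laminin MEA; compound from plating, re-dosed at DIV 5, 9 media change. Single-electrode bursts/recording length, well mean of active electrodes; AUC over DIV 5–12 recordings; loss-of-signal vs DMSO.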

Assay [4] is described as follows: CCTE_Shafer_MEA_dev_bursting_electrodes_number: CCTE's Neural Network Formation Assay for Number of Bursting Electrodes, Shafer Lab (AID 2284043; active means hit-call score of the fitted dose curve at least 0.9, where 1 is the maximum;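 further: potency is for loss of bursting electrodes relative to DMSO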). An outline of the steps: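 Primary rat cortical neurons were cultured on PEI-coated 48-well MEA plates (16 electrodes/well) and exposed from plating through day 12, with compound renewed at feeds on DIV 5 and 9. Electrodes bursting ≥1 per 2 min were counted on DIV 5, 7, 9, 12; trapezoidal AUC taken.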

A short description of assay [5]: CCTE_Shafer_MEA_dev_per_burst_interspike_interval: CCTE's Neural Network Formation Assay for Burst Interspike Interval, Shafer Lab (AID 2284044).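 Further: mean spike spacing inside bursts as AUC over recordings on days 5 7 9 12.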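 On AC50: potency for a decrease of within-burst interspike interval below DMSO level.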 The gist of the method: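 Rat cortical primary cultures, 16 electrodes/well; compound from plating, renewed with full media change DIV 5 and 9. Spikes via adaptive detector; per-burst ISI well-mean over active bursting electrodes; AUC of DIV 5/7/9/12 recordings; loss-direction fit vs DMSO.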

Assay [6] is described as follows: CCTE_Shafer_MEA_dev_burst_duration_mean: CCTE's Neural Network Formation Assay for Mean Burst Duration, Shafer Lab (AID 2284045).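 On AC50: curve fitted for loss meaning shorter burst duration than DMSO.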 An outline of the steps: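 Primary rat cortical neurons on PEI-coated 16-electrode MEA wells, exposed from plating through day 12 with compound renewed at DIV 5 and 9; spontaneous activity recorded days 5, 7, 9, 12. Well-mean burst duration collapsed as trapezoidal AUC, fitted for loss versus DMSO.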

Assay [7] in a line: CCTE_Shafer_MEA_dev_interburst_interval_mean: CCTE's Neural Network Formation Assay for Mean Interburst Interval, Shafer Lab (AID 2284046).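 Further: well-mean interburst interval of bursting electrodes as AUC over four recording days; curve fitted for decrease in interburst interval relative to DMSO.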 An outline of the steps: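 Rat cortical neurons, 1.5 x 10^5 cells/well, 48-well MEA; compound from day 0 through DIV 12, media and treatment renewed DIV 5/9. Recordings DIV 5, 7, 9, 12; well-mean interburst interval → trapezoidal AUC, loss direction vs DMSO.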

The nature of assay [8]: CCTE_Shafer_MEA_dev_inter_network_spike_interval_mean: CCTE's Neural Network Formation Assay for Mean Inter-network Spike Interval, Shafer Lab (AID 2284047).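 On AC50: potency for a decrease in mean inter-network spike interval below DMSO.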 An outline of the steps:
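Primary rat cortical neurons on PEI-coated 48-well MEAs (16 electrodes/well) were exposed from plating day 0 to DIV 12, with dosing renewed at DIV 5 and 9. Recordings at DIV 5, 7, 9, 12 were collapsed by trapezoidal AUC, loss-of-signal fit vs DMSO.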

A short description of assay [9]: CCTE_Shafer_MEA_dev_network_spike_number: CCTE's Neural Network Formation Assay for Number of Network Spikes, Shafer Lab (AID 2284048).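 Further: synchronized bursts across electrodes counted on days 5 7 9 12 and integrated as AUC.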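 On AC50: fit as a loss of signal meaning fewer network spikes than DMSO.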 The gist of the method:
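Primary rat cortical neurons were seeded at 1.5 x 10^5 cells/well on PEI-coated 16-electrode MEA wells with laminin, exposed from plating day 0, compound renewed at DIV 5 and 9. Network spikes were recorded on days 5, 7, 9, 12 and summarized as trapezoidal AUC versus DMSO.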

The nature of assay [10]: CCTE_Shafer_MEA_dev_network_spike_peak: CCTE's Neural Network Formation Assay for Mean Number of Electrodes in Network Spike, Shafer Lab (AID 2284049).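 On AC50: fitted for loss of signal meaning fewer electrodes in network spikes than DMSO.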 An outline of the steps:
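Continuous 12-day exposure of rat cortical cultures, starting at plating, on MEA plates. Endpoint: electrodes participating in network-spike peaks, AUC across DIV 5–12, DMSO as negative control.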

A short description of assay [11]: CCTE_Shafer_MEA_dev_spike_duration_mean: CCTE's Neural Network Formation Assay for Mean Spike Duration, Shafer Lab (AID 2284051).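 Further: mean network spike duration pooled as area under curve over DIV 5 to 12 recordings.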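 On AC50: potency for a decrease in mean network spike duration versus DMSO.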 An outline of the steps:
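Rat cortical primary cultures, 48-well MEA (16 electrodes/well); compound from plating, renewed DIV 5, 9. Network spike duration (AxIS adaptive detector) recorded DIV 5/7/9/12, combined as trapezoidal AUC; loss direction vs DMSO.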

The nature of assay [12]: CCTE_Shafer_MEA_dev_network_spike_duration_std: CCTE's Neural Network Formation Assay for Standard Deviation of Network Spike Duration, Shafer Lab (AID 2284052).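 Further: area under curve of spike duration SD across recording days 5 to 12; hits are decreases in network spike duration SD versus DMSO vehicle.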 An outline of the steps: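 Rat cortical cultures, 1.5 x 10^5 cells/well, exposed continuously from plating to DIV 12 with media/compound renewal at DIV 5, 9. Spontaneous activity recorded DIV 5/7/9/12, AxIS adaptive spike detector; AUC across days; negative direction vs DMSO.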

A short description of assay [13]: CCTE_Shafer_MEA_dev_per_network_spike_spike_number_mean: CCTE's Neural Network Formation Assay for Mean Number of Spikes in a Network Spike, Shafer Lab (AID 2284053).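 On AC50: fitted as decrease in spikes per network spike relative to DMSO.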 The gist of the method: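 Rat cortical primary cultures on 48-well MEA; compound from day 0, re-dosed with full media change DIV 5, 9. Recorded DIV 5, 7, 9, 12; spikes in 0.05 s window at network-spike peak ÷ total network spikes; AUC; loss vs DMSO.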

Assay [14] can be described thus: UKN5_HCS_SBAD2_cell_viability: Viability Assessment in the University of Konstanz (UKN) Leist Lab Neurite Outgrowth Assay in human iPSC-derived immature Dorsal Root Ganglia Neurons (UKN5) (AID 2284056). An outline of the steps:
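iPSC-derived immature peripheral neurons (SBAD2) seeded on Matrigel with CHIR99021, SU5402 and DAPT, dosed 1 h later for 24 h. Viability from Hoechst H-33342 and calcein-AM live staining, high-content imaging; bidirectional fit versus DMSO.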

Assay [15] can be described thus: CCTE_Shafer_MEA_dev_LDH: CCTE's Lactate Dehydrogenase Assay for Cytotoxicity in the Neural Network Formation Assay, Shafer Lab (AID 2284068; active means hit-call score of the fitted dose curve at least 0.9, where 1 is the maximum;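 further: exposure for twelve days from plating with re-dosing on DIV 5 and 9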). An outline of the steps:
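Rat cortical primary neurons, MEA culture; dosing day 0–12, full medium plus compound exchange DIV 5, 9. Read-out: LDH enzyme activity, spectrophotometric. DMSO = negative control/baseline; signal loss → cytotoxicity.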

Assay [16] is described as follows: UKN5_HCS_SBAD2_neurite_outgrowth: University of Konstanz (UKN) Leist Lab Neurite Outgrowth Assay in human iPSC-derived immature Dorsal Root Ganglia Neurons (UKN5) (AID 2284070). The following applies: actives raise or lower the signal. An outline of the steps:
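Human iPSC-derived immature DRG neurons (SBAD2) on Matrigel with CHIR99021 (1.5 uM), SU5402 (5 uM), DAPT (5 uM); compounds added 1 h post-seeding for 24 h. Calcein-AM neurite area imaged; bidirectional fit vs DMSO.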

Assay [17] is described as follows: CCTE_Shafer_MEA_dev_AB: CCTE's Alamar Blue Assay for Cytotoxicity in the Neural Network Formation Assay, Shafer Lab (AID 2284083; active means hit-call score of the fitted dose curve at least 0.9, where 1 is the maximum;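 further: resazurin reduction fluorescence as viability of cultured neurons; twelve days of exposure from plating with re-dosing on DIV 5 and 9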). The gist of the method: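 Rat cortical primary cultures, 1.5 x 10^5 cells/well on MEA; continuous compound exposure over 12 days of network development, re-dosed with full medium change DIV 5 and 9. Alamar Blue fluorescence; loss of signal = cytotoxicity vs DMSO baseline.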

Assay [18] can be described thus: CCTE_Shafer_MEA_dev_per_network_spike_spike_percent: CCTE's Neural Network Formation Assay for Percent of Spikes in a Network Spike, Shafer Lab (AID 2284054). An outline of the steps:
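Primary rat cortical neurons on 16-electrode MEA wells (PEI-coated, laminin at plating), exposed from day 0 with renewal at DIV 5 and 9; spikes within 0.05 s of network-spike peaks over total spikes, AUC across days 5, 7, 9, 12.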

Chain of Estrogen receptor (Homo sapiens) (P03372 whole entry, looked up): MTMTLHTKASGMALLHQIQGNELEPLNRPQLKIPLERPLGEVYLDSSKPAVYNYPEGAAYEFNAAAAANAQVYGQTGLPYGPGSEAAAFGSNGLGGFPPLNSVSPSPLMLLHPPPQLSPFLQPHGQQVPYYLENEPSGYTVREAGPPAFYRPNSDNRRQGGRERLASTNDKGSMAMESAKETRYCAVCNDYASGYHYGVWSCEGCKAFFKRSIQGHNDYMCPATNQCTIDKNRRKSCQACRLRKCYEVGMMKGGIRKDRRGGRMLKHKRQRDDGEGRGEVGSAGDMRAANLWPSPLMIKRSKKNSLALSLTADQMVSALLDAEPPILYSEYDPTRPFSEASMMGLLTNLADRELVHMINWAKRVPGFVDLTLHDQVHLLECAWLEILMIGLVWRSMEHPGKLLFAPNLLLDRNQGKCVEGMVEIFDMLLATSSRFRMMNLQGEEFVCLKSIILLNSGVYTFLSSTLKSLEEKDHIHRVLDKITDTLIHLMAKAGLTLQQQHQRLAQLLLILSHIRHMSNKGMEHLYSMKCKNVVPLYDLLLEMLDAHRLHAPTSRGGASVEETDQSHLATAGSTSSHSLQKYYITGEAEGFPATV

Turning to `CCOP(=S)(OCC)SCSP(=S)(OCC)OCC`, the outcome in assay [1] and in [2] was inactive.
The term AC50 denotes the concentration at which the activity in the assay is half-maximal. Take `CC(C)(c1ccccc1)c1ccc(O)c(C(C)(C)c2ccccc2)c1`: the outcome in assay [1] and in assay [2] was inactive. Moreover, the AC50 in the assay with DIO2 (gene 1734) was 91.9 µM (active); in the assay with DIO3 (gene 1735), 17.3 µM (active).
Take `CC(C)(C)CC(C)(C)c1ccc(O)cc1`: the half-maximal activity concentration (AC50) with DIO2 (gene 1734) is 105 µM (active); with DIO3 (gene 1735) it was 82 µM (active). Also, in [2], the outcome was inactive.
`CCC(C)(C)c1ccc(O)c(C(C)(C)CC)c1`: the result in assay [1] was inactive. Besides, the AC50 in the assay with DIO2 (gene 1734) was 79 µM (active); with DIO3 (gene 1735) it was 18.9 µM (active); in [2], 35.4 µM (active).
Regarding `O=C1C2(Cl)C3(Cl)C4(Cl)C(Cl)(Cl)C5(Cl)C3(Cl)C1(Cl)C5(Cl)C24Cl` (stereo not given), the concentration at half-maximal activity (AC50) in assay [3] is 3.99 µM (active); in assay [4], 3.55 µM (active); in assay [5], 10 µM (active); in assay [7], 3.75 µM (active); in assay [8] it was 0.00131 µM (active); in assay [9], 3.18 µM (active). In addition, the AC50 in assay [10] is 5.38 µM (active); in the assay with DIO2 (gene 1734) it was 28.3 µM (active); in assay [11], 5.43 µM (active); in [12] it was 0.028 µM (active); in assay [13], 0.341 µM (active); with DIO3 (gene 1735), 4.51 µM (active). The AC50 in assay [15] is 8.19 µM (active); in assay [16], 14.6 µM (active); in assay [17] it was 8.77 µM (active). In addition, the call in assay [6], in assay [14] and in assay [2] was inactive.
`Cn1sc(Cl)cc1=O`: the AC50 in assay [3] was 5.73 µM (active); in assay [4], 5.1 µM (active); in assay [5] it was 7.73 µM (active); in [6] it was 7.64 µM (active); in assay [7], 7.54 µM (active); in [9] it was 4.45 µM (active). Besides, the AC50 in assay [10] is 3.57 µM (active); in assay [11], 7.62 µM (active); in assay [12], 1.84 µM (active); in assay [13], 3.51 µM (active); in assay [18], 7.62 µM (active); in assay [15], 4.61 µM (active). Besides, the AC50 in assay [17] was 5.49 µM (active). Also, the call in assay [8] was inactive.
In the case of `O=C1C(Cl)=C(Cl)C(=O)c2ccccc21`, the outcome in [1] was inactive. The half-maximal activity concentration (AC50) in the assay on DIO2 (gene 1734) was 26.8 µM (active); in the assay with DIO3 (gene 1735), 11.3 µM (active).
Turning to `CCN1CCC2(CC1)COc1cc3c(cc12)N(C(=O)c1ccc(-c2ccc(-c4nnc(C)o4)cc2C)cc1)CC3`, the half-maximal activity concentration (AC50) in [2] was 17.2 µM (active).
With `O=C(O)C(F)(F)C(F)(F)C(F)(F)C(F)(F)C(F)(F)C(F)(F)F`, the call in [3], in [5], in assay [6], in assay [7], in assay [8] and in [9] was inactive. Besides, the compound was called inactive in assay [10], in [11], in assay [12], in assay [13] and in [18].
